# Screening data from PubChem BioAssay.
# NPC1 prom act – NPC1 promoter activation; Potency, µM (doses to about 9.22 µM), without a hit: at the highest dose activation, actives largely listed as activators; AID 485313; Huh7 NPC1 promoter luciferase reporter, 24 h; hit rate 2.4% among 320,000; further: % of control where 0% means no effect; nearly all actives have a fitted effect of over 60% in size
#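 Luminescence from an NPC1 promoter-driven luciferase reporter in stably transfected Huh7 cells was measured after 24 h compound treatment at 37 °C, followed by 10 min ambient incubation with luciferase detection reagent.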
# ELG1 DNA repair – blocks ELG1-dependent DNA repair in HEK293T cells; HEK293T ELG1-luciferase reporter, luminescence, 16 h; DNA damage induced by 5-fluorouridine; Potency, µM (series often up to 46.1 µM), for inactives: at the top dose activity change, negative = inhibition, hits mostly inhibitors; hit rate 2.3% among 330,000; AID 504467; further: on the % scale 0 is the no-effect control and ±100 the full control effect; nearly all actives have a fitted effect of over 55% in size
#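 Step one: seed 2,000 cells per well. Step two: pin-transfer compound or DMSO alongside 5-fluorouridine. Step three: incubate 16 hr, 37 °C, 5% CO2. Step four: add ONE-Glo, wait 30 min, read luminescence.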
# FLuc modulator – firefly luciferase modulation, counter-screen for miR-21 project; purified FLuc, Km substrates, luminescence inhibition; Potency, µM (series often up to 57.5 µM), without a hit: top-dose activity change, negative = inhibition, most hits filed as inhibitors; hit rate 6.9% among 360,000;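 further: plate controls were vehicle for no effect and reference inhibitor for full effect; nearly all actives have a fitted effect of over 55% in size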
# Target sequence (P08659 whole entry, looked up): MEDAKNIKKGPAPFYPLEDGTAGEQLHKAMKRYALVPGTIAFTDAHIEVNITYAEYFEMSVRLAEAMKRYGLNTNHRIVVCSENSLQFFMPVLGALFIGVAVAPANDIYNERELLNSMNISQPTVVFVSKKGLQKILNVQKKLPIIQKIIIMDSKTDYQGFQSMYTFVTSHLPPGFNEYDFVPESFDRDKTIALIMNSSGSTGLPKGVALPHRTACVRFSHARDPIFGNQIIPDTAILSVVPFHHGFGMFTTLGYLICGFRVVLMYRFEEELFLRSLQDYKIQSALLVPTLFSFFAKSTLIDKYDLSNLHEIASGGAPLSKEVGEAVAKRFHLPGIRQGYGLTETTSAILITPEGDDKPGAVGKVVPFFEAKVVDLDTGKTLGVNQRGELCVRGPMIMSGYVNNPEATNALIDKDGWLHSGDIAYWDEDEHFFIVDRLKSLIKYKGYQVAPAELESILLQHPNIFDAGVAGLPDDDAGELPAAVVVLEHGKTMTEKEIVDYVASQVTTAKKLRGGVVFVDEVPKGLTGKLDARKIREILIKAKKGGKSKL
#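 Biochemical qHTS of compounds, final roughly 60 µM downward over six points, against 10 nM purified firefly luciferase using Km concentrations of substrates (10 uM D-luciferin, 10 uM ATP) in Tris acetate pH 7.5 buffer; luminescence output.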
# SMN2 splice enh – SMN2 splice variant enhancement; Potency, µM (series often up to 46.1 µM), for the others: at the top dose activity change, positive = activation, most hits filed as activators; AID 1458; hit rate 2.8% among 210,000; HEK293 SMN2-luciferase splicing reporter, luminescence, 30-36 h; further: % of control where 0% means no effect; nearly all actives have a fitted effect of over 55% in size
#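 HEK293 cells carry an SMN2 minigene-luciferase reporter in which exon 7 inclusion puts luciferase in frame. Cells were seeded at 2000 cells/well, attached for 10-12 hours, then exposed to compounds for 30-36 hours at 37C before ONE-Glo luminescence.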
# ELG1 genotoxic – inducers of genotoxicity in HEK293T ELG1-luciferase cells. AID 504466. Potency, µM (series often up to 46 µM), for the others: at the top dose activity change, positive = activation, most hits filed as activators. hit rate 1.3% among 330,000. HEK293T ELG1-luciferase reporter, luminescence, 16 h; further: % of control where 0% means no effect; nearly all actives have a fitted effect of over 60% in size
#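 16 hr compound incubation (37 °C, 5% CO2) of HEK293T cells carrying luciferase-tagged ELG1; luciferase then measured by ONE-Glo luminescence after 30 min at RT.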
# Rab9 prom act – activators of Rab9 promoter | Potency, µM (series often up to 9.22 µM), for the others: at the highest dose activation, negative = inhibition, actives largely listed as activators | AID 485297 | hit rate 2.8% among 320,000 | Huh7 Rab9 promoter-luciferase reporter, luminescence, 24 h; further: % of control where 0% means no effect; nearly all actives have a fitted effect of over 60% in size
#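 Quantitative HTS format; Huh7 Rab9-luciferase reporter cells (1500/well) receive compound 2 h post-plating, incubate 24 h at 37 °C, then get luciferase reagent for 10 min before luminescence reading.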
# An asterisk follows results filed as active; ? = inconclusive; · = no result shown; [ ] = another dose, or the depositor's remark. Most compounds without a hit are left out; they make up all but 9.2% or so of the library. The call rests on the fitted dose curve; in most records, active means well fitted curve in the direction sought with a large enough effect; inconclusive means small, poorly fitted or top-dose-only effect, or another doubt; inactive means no such curve, though single readings can be large; an effect the other way counts as inactive or inconclusive. Potency means the concentration at half of the fitted maximal effect.
SMILES,NPC1 prom act,ELG1 DNA repair,FLuc modulator,SMN2 splice enh,ELG1 genotoxic,Rab9 prom act
Cn1nc(C(=O)Nc2nc(-c3ccccn3)cs2)c2ccccc2c1=O,-3%,?,-4%,·,-4%,1%
Cc1nonc1C(=O)N/N=C/c1cccc(O)c1,2%,14%,12µM*,0%,4%,1%
Cc1cccc(NC(=O)c2ccc(COc3ccccc3)o2)n1,16%,27%,17µM*,·,27%,27%
COc1ccc(C(C(=O)NC2CCCC2)N(C(=O)Cc2cccs2)C2CC2)cc1OC (centres undefined),-10%,10%,3%,·,11%,2%
CCc1ccc(NC(=O)COc2ccc3c(c2)OCO3)cc1,27%,?,27µM*,·,?,14%
COc1ccc(CCNc2nc(-c3sc(N)nc3C)cs2)cc1OC,-1%,?,?,-3%,-6%,-3%
CCOc1ccc(CNC(=O)C2Cc3ccccc3N2C(=O)CC)cc1 (centres undefined),·,·,6%,·,·,·
CCOc1cc2sc(N3CCC(C(=O)NCCCN4CCCC4=O)CC3)nc2cc1Br,15%,11%,15µM*,·,-3%,1%
CN(Cc1cccc(Cl)c1Cl)CC(O)COc1ccccc1 (centres undefined),3%,-1%,-5%,·,-1%,2%
O=C(c1ccco1)N1CCN(CCCCOc2ccc(F)cc2)CC1,-1%,-12%,-3%,-18%,1%,-5%
Nc1nc(CSc2ccccn2)nc(Nc2ccccc2)n1,2.8µM*,?,9.5µM*,11µM*,?,1.4µM*
Cn1cccc1/C=C1\SC(=Nc2ccccc2)NC1=O,-18%,?,9.5µM*,·,23µM*,22%
COc1ccc(-n2nc(C(=O)NCC(=O)Nc3cc(OC)ccc3OC)c3ccccc3c2=O)cc1,-25%,13µM*,0%,·,-16%,-8%
O=C1N(Cc2cccnc2)C[C@@H]2C[C@@H](c3cccc(OC4CCCC4)c3)N3CCC[C@@]123,1%,0%,-6%,-22%,-6%,-3%
Cc1ccc(C)c(NC(=S)Nc2ncccc2C)c1,22%,?,17µM*,·,?,?
Cc1ccccc1-c1nc2ccccc2[nH]1,?,?,17µM*,11µM*,?,?
Nc1nnc(-c2ccc(F)cc2)s1,-2%,?,?,6%,4%,5%
Nc1ccc2nc(SCc3cccc(F)c3)sc2c1,?,?,4.8µM*,13µM*,?,4.5µM*
COc1ccc(/C=C/c2ccncc2)c2ccccc12,·,·,-6%,3%,·,·
CCc1nnc(NC(=O)CSc2nnc(C)n2-c2ccc(C)cc2)s1,0%,-13%,4%,-3%,-5%,-3%
Cc1cc(C)n2nc(C(=O)OCC(=O)c3c[nH]c4ccccc34)nc2n1,0%,-3%,3%,6%,1%,1%
Cc1ccc(NC(=O)c2snc3ccc(Cl)cc23)cc1C,9%,?,12µM*,11µM*,18%,?
CCc1sc(C(=O)Nc2ccc3nc(C)sc3c2)cc1C,·,?,·,·,13%,·
Cc1c(C)c2cccnc2c2ncccc12,-31%,?,?,·,-12%,-25%
O=C(CNCC1CCCCC1)Nc1ccc(OC(F)(F)F)cc1,8%,-6%,-16%,19%,0%,2%
SMILES,NPC1 prom act,ELG1 DNA repair,FLuc modulator,SMN2 splice enh,ELG1 genotoxic,Rab9 prom act
Cn1c(N)c(C(=O)CSc2ccc3c(c2)OCCO3)c(=O)n(C)c1=O,-1%,?,?,-20%,-7%,6%
CCOC(=O)c1c(NC(=O)c2c(-c3ccccc3)noc2C)sc(C)c1-c1ccccc1,-11%,13%,-1%,0.71µM*,-9%,21%
C#CCOCCOCCOCCNc1nc(N2CCN(C(=O)CCCCCCCCCCNC(=O)[C@H](CCCCN)n3cc(C[C@@H](C)CC)nn3)CC2)nc(N2CCN(C(=O)CCCCCCCCCCNC(=O)[C@@H]([C@H](C)O)n3cc(C)nn3)CC2)n1,-6%,?,3%,·,-6%,4%
CC/C(Cc1ccccc1)=N\NC(=O)c1cc([N+](=O)[O-])cc([N+](=O)[O-])c1,-1%,-8%,-1%,·,-1%,-2%
O=C(N1CCN(c2ccccn2)CC1)C(Cl)(Cl)Cl,6%,?,-14%,4µM*,1%,14%
O=c1oc2ccccc2c2oc3cc(O)c(O)cc3c12,11%,?,21µM*,-3%,?,15%
CCn1nc(NS(=O)(=O)c2cccc3nonc23)c2cc3ccc(C)cc3nc21,1%,23%,30µM*,·,4%,3%
CCOc1ccc(NCC(=O)Nc2ccc(C)cc2C)cc1,-5%,-13%,0%[2.3 µM],-9%,-3%,-4%
CC1=CC=CN2C1=NC(=O)CC2(C)C(=O)N(CC(=O)NC1CCCC1)c1cc(C)cc(C)c1 (centres undefined),-1%,3%,-2%,2%,-2%,-1%
Cc1ccccc1NC(=O)c1c(NC(=O)c2ccncc2)sc2c1CCC(C(C)(C)C)C2 (centres undefined),·,·,?,-13%,·,·
CCc1ccc(NC(=O)Cn2c(=O)n(CCC(=O)NC3CCN(Cc4ccccc4)CC3)c(=O)c3ccccc32)cc1,-3%,?,0%,·,0%,-9%
CC(C)OP(=O)(OC(C)C)C(NC(=O)c1ccccc1Br)C(N)=O (centres undefined),-1%,14%,3%,·,0%,-2%
CCc1c2c(nc3cccc(OC)c13)OC(CC)C2 (centres undefined),·,·,·,2%,·,·
CSCCC(Nc1ncnc2ccc(Br)cc12)C(=O)O (centres undefined),0%,0%,1%,6%,0%,0%
O=C(O)c1cccc(-c2ccc(/C=N/NC(=O)C3COc4ccccc4O3)o2)c1 (centres undefined),1%,?,24µM*,-1%,9%,-2%
